Over roughly 33,000 sequences, “normalized occupancy” has its median near 0.075; the highest 2% begin near 0.095. The entries come from a sample that favours the highest values as a whole.
Each sequence was assayed against MaxL homodimer (Homo sapiens, UniProt P61244 1-160) (assay: universal protein-binding microarray (PBM); PBS-based mixture, 10 nM His-tagged protein dimer, 2% milk, 200 ng/uL BSA, 50 ng/uL salmon testes DNA, 0.02% TX-100; detection with Alexa 488 anti-His antibody;; high values mean tight binding). Conditions: protein: recombinant; tags: C-terminal His-tag (pET21a); chain copies: 2; dsDNA, one strand shown.
Sequence of MaxL homodimer (P61244 whole entry): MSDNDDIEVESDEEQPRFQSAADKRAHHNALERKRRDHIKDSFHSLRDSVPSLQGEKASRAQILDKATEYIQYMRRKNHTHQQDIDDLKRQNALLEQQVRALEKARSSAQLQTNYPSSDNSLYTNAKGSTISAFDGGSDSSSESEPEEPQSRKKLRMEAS
How it was run: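 Agilent 4 x 44 K arrays carrying the 'all 10-mer' universal design were incubated with His-tagged protein dimer at 10 nM. Protein that bound was tagged using fluorophore-conjugated anti-His antibody at 10 ng/μL, and a GenePix 4400A scanned the arrays to give an intensity for every 8-mer. Each binding occupancy value expresses an intensity relative to the top-ranked intensity.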
GGACGTGA was tested, and the binding signal was 0.0764 normalized occupancy.
GGTGCAAA was tested, and the binding signal was 0.0755 normalized occupancy.
In the case of CGCTCACC, the binding signal is reported as 0.0763 normalized occupancy.
Work on ACTCACTC yielded a binding signal of 0.0763 normalized occupancy.
ATTCTATG gave a binding signal of 0.0827 normalized occupancy.
Sequence ACATGTAT has a binding signal of 0.102 normalized occupancy.
AGGCATTG was tested, and the binding signal was 0.0775 normalized occupancy.
Work on AACGTTAC yielded a binding signal of 0.0772 normalized occupancy.
With CGGTAGCA the binding signal was 0.0827 normalized occupancy.
GAGATCCC gave a binding signal of 0.0743 normalized occupancy.
In the case of AGATGCGG, the binding signal is reported as 0.0753 normalized occupancy.
AGGGTGGA showed a binding signal of 0.074 normalized occupancy.
For AGTCGTGA, the binding signal was 0.0749 normalized occupancy.
ATGTAGTG gave a binding signal of 0.0796 normalized occupancy.
In the case of ATGCTCCA, the binding signal is reported as 0.0829 normalized occupancy.
Sequence TCTAGCCA has a binding signal of 0.0723 normalized occupancy.
Sequence ACGTAGGC has a binding signal of 0.0765 normalized occupancy.
In the case of CCGTGTTC, the binding signal is reported as 0.0725 normalized occupancy.
Work on AGGTGACC yielded a binding signal of 0.0766 normalized occupancy.
Sequence GGCGTGCA has a binding signal of 0.0978 normalized occupancy.
ACATGGCA showed a binding signal of 0.0904 normalized occupancy.
For GTTCCACA, the binding signal was 0.0784 normalized occupancy.
Work on CGTGACCC yielded a binding signal of 0.0843 normalized occupancy.
CCGTGACA gave a binding signal of 0.0807 normalized occupancy.
For GATTTAGA, the binding signal was 0.0724 normalized occupancy.
For CATGCTAA, the binding signal was 0.091 normalized occupancy.
With CTCATGAC the binding signal was 0.0906 normalized occupancy.
GCGTGAGA gave a binding signal of 0.0965 normalized occupancy.
Work on ACAACGGG yielded a binding signal of 0.0774 normalized occupancy.
AAACAACG was tested, and the binding signal was 0.079 normalized occupancy.
AGGTGGTA showed a binding signal of 0.0821 normalized occupancy.
Sequence ACAGGTTG has a binding signal of 0.0821 normalized occupancy.
In the case of CGCAACTA, the binding signal is reported as 0.0738 normalized occupancy.
For AAAGGCAG, the binding signal was 0.0731 normalized occupancy.
With CCATGCTA the binding signal was 0.0945 normalized occupancy.
GAATGTGA gave a binding signal of 0.0817 normalized occupancy.
CCACACAA was tested, and the binding signal was 0.0772 normalized occupancy.
GTCTTCAA gave a binding signal of 0.0773 normalized occupancy.
With AAACGTTA the binding signal was 0.0739 normalized occupancy.
Work on ATAGTGAA yielded a binding signal of 0.0751 normalized occupancy.
With GCGCACGC the binding signal was 0.0964 normalized occupancy.
For ATGGGAGC, the binding signal was 0.0768 normalized occupancy.
For TACACGTA, the binding signal was 0.083 normalized occupancy.
CGCATGTC was tested, and the binding signal was 0.105 normalized occupancy.
Sequence ACACGCCG has a binding signal of 0.1 normalized occupancy.
In the case of GCACGCTA, the binding signal is reported as 0.101 normalized occupancy.
With CACGCGAC the binding signal was 0.131 normalized occupancy.
Work on AAATGTAG yielded a binding signal of 0.0793 normalized occupancy.
For AAATGCGT, the binding signal was 0.0858 normalized occupancy.
Work on CTCATTCC yielded a binding signal of 0.0776 normalized occupancy.
Sequence GAAGCATC has a binding signal of 0.076 normalized occupancy.
In the case of AAGTCATT, the binding signal is reported as 0.0758 normalized occupancy.
With ATGCATGC the binding signal was 0.126 normalized occupancy.
AGACGACA gave a binding signal of 0.0751 normalized occupancy.
Sequence ACATGAGT has a binding signal of 0.09 normalized occupancy.
Work on AGCATGCT yielded a binding signal of 0.134 normalized occupancy.
GCAAAGGA was tested, and the binding signal was 0.0773 normalized occupancy.
Work on CAAGAAAC yielded a binding signal of 0.0724 normalized occupancy.
CCACGTGG showed a binding signal of 0.971 normalized occupancy.
AATGGGGA showed a binding signal of 0.0809 normalized occupancy.
AATCTAAA was tested, and the binding signal was 0.0727 normalized occupancy.
TCGTTCCA gave a binding signal of 0.0775 normalized occupancy.
CCACATAG showed a binding signal of 0.0803 normalized occupancy.
Work on CCGTGATA yielded a binding signal of 0.0782 normalized occupancy.
Sequence ACTCCAGT has a binding signal of 0.0743 normalized occupancy.
For CAATCACC, the binding signal was 0.0797 normalized occupancy.
Sequence TGATAGAA has a binding signal of 0.0854 normalized occupancy.
Sequence CATGTACC has a binding signal of 0.0843 normalized occupancy.
In the case of CCACATCA, the binding signal is reported as 0.0798 normalized occupancy.
GACAAAAC was tested, and the binding signal was 0.0749 normalized occupancy.
Sequence GATCATGC has a binding signal of 0.101 normalized occupancy.
In the case of ATGGCTGC, the binding signal is reported as 0.0809 normalized occupancy.
ACTTTAAG was tested, and the binding signal was 0.0722 normalized occupancy.
Work on AATCGTTA yielded a binding signal of 0.0761 normalized occupancy.
In the case of CTCGTGGC, the binding signal is reported as 0.119 normalized occupancy.
Work on CCGCATAA yielded a binding signal of 0.0821 normalized occupancy.
AGCGTGCA gave a binding signal of 0.108 normalized occupancy.
ATCACATC was tested, and the binding signal was 0.0862 normalized occupancy.
With CTGCAGCA the binding signal was 0.0755 normalized occupancy.
CGCACTGA was tested, and the binding signal was 0.0735 normalized occupancy.
AAACGTGT was tested, and the binding signal was 0.1 normalized occupancy.
Work on AAGCACGA yielded a binding signal of 0.0867 normalized occupancy.
Work on ACCATGCG yielded a binding signal of 0.136 normalized occupancy.
GCATGACC showed a binding signal of 0.0988 normalized occupancy.
In the case of ATCTTTAC, the binding signal is reported as 0.0755 normalized occupancy.
Work on AGCATCCG yielded a binding signal of 0.0757 normalized occupancy.
GGCGTCGA showed a binding signal of 0.0725 normalized occupancy.
With ACGCCGCG the binding signal was 0.0773 normalized occupancy.
CGGCATGC was tested, and the binding signal was 0.109 normalized occupancy.
AACTCATC was tested, and the binding signal was 0.0815 normalized occupancy.
ATAGCATA gave a binding signal of 0.0872 normalized occupancy.
ACCGTGCA gave a binding signal of 0.0786 normalized occupancy.
In the case of AATCACGA, the binding signal is reported as 0.0856 normalized occupancy.
CGCGTGGA was tested, and the binding signal was 0.147 normalized occupancy.
GCATGTAC gave a binding signal of 0.0973 normalized occupancy.
AAGTGGTG gave a binding signal of 0.0758 normalized occupancy.
CCCATGAG showed a binding signal of 0.0921 normalized occupancy.
In the case of ATCATGCG, the binding signal is reported as 0.105 normalized occupancy.
With ATGGCACG the binding signal was 0.0985 normalized occupancy.
AGTAGGAT gave a binding signal of 0.076 normalized occupancy.
Work on ACATGGTC yielded a binding signal of 0.104 normalized occupancy.
GTTTCGCA was tested, and the binding signal was 0.0757 normalized occupancy.
CCAATGCG was tested, and the binding signal was 0.0793 normalized occupancy.
Work on AATTGCCA yielded a binding signal of 0.0744 normalized occupancy.
With CTGAATAC the binding signal was 0.0791 normalized occupancy.
Work on ACGTGAAC yielded a binding signal of 0.0842 normalized occupancy.
Work on ACCTCATC yielded a binding signal of 0.0736 normalized occupancy.
CTGCGGCA gave a binding signal of 0.0732 normalized occupancy.
Sequence CGAGCAGA has a binding signal of 0.0731 normalized occupancy.
CTGCTCCC showed a binding signal of 0.0741 normalized occupancy.
For CCTGCTGA, the binding signal was 0.0756 normalized occupancy.
CATGTGTC was tested, and the binding signal was 0.125 normalized occupancy.
In the case of ACTGTGAT, the binding signal is reported as 0.0734 normalized occupancy.
With GAGCATGA the binding signal was 0.0963 normalized occupancy.
In the case of CAGGCATC, the binding signal is reported as 0.0725 normalized occupancy.
CCGTGTAC was tested, and the binding signal was 0.0796 normalized occupancy.
Sequence CAACGCTC has a binding signal of 0.0772 normalized occupancy.
With ACCCCGTA the binding signal was 0.0818 normalized occupancy.
AAGACAAG showed a binding signal of 0.0722 normalized occupancy.
ATGTGGCG showed a binding signal of 0.0879 normalized occupancy.
AAGCGTGT showed a binding signal of 0.0967 normalized occupancy.
In the case of CATCATGA, the binding signal is reported as 0.0846 normalized occupancy.
Sequence GGCTATCA has a binding signal of 0.0738 normalized occupancy.
In the case of CTGCTCTC, the binding signal is reported as 0.0736 normalized occupancy.
In the case of AGCATCCT, the binding signal is reported as 0.0767 normalized occupancy.
CATATGCC was tested, and the binding signal was 0.095 normalized occupancy.
For ACACATGG, the binding signal was 0.159 normalized occupancy.
Sequence CACATGTG has a binding signal of 0.216 normalized occupancy.
With ATCACGCA the binding signal was 0.0877 normalized occupancy.
CACGCGAA showed a binding signal of 0.105 normalized occupancy.
CACGAGGA showed a binding signal of 0.137 normalized occupancy.
ACGTGTAG showed a binding signal of 0.103 normalized occupancy.
In the case of CATGTTGA, the binding signal is reported as 0.0943 normalized occupancy.
With ATACACGG the binding signal was 0.0846 normalized occupancy.
In the case of AACGCTAC, the binding signal is reported as 0.0825 normalized occupancy.
In the case of CCTGCGCA, the binding signal is reported as 0.0738 normalized occupancy.
CCGTTTGA was tested, and the binding signal was 0.0729 normalized occupancy.
ACGTGAGT was tested, and the binding signal was 0.0893 normalized occupancy.
Sequence CACGCCTG has a binding signal of 0.0966 normalized occupancy.
Work on CATGCCCG yielded a binding signal of 0.0842 normalized occupancy.
Work on ACATCGTG yielded a binding signal of 0.0998 normalized occupancy.
In the case of ACACGTGA, the binding signal is reported as 0.383 normalized occupancy.
CACCCACC was tested, and the binding signal was 0.0828 normalized occupancy.
AATATGCG showed a binding signal of 0.0761 normalized occupancy.
Sequence CCATGTCC has a binding signal of 0.0824 normalized occupancy.
Sequence AAAATCTC has a binding signal of 0.0762 normalized occupancy.
With CAATCGAC the binding signal was 0.0743 normalized occupancy.
CGCATCCC showed a binding signal of 0.0821 normalized occupancy.
CTAATGTA showed a binding signal of 0.078 normalized occupancy.
In the case of AGGATGTG, the binding signal is reported as 0.0831 normalized occupancy.
For ATCGTGTC, the binding signal was 0.0864 normalized occupancy.
In the case of CGCGCGCG, the binding signal is reported as 0.0873 normalized occupancy.
ACATGCGC showed a binding signal of 0.109 normalized occupancy.
Work on CAATGCGG yielded a binding signal of 0.0873 normalized occupancy.
AAGGTGAC was tested, and the binding signal was 0.0729 normalized occupancy.
With CACGAGTC the binding signal was 0.0906 normalized occupancy.
For AACGCGCA, the binding signal was 0.078 normalized occupancy.
For GATGACCA, the binding signal was 0.0763 normalized occupancy.
ACCCCATG showed a binding signal of 0.102 normalized occupancy.
For CTGTGCAC, the binding signal was 0.0869 normalized occupancy.
Work on AATGGCAA yielded a binding signal of 0.0742 normalized occupancy.
With CGAGGTGA the binding signal was 0.0813 normalized occupancy.
For GCGTGTCC, the binding signal was 0.0957 normalized occupancy.
GAACGTGA showed a binding signal of 0.0801 normalized occupancy.
CCATGTAA gave a binding signal of 0.0855 normalized occupancy.
For CAAACCGA, the binding signal was 0.0737 normalized occupancy.
Sequence ACATTGAA has a binding signal of 0.0824 normalized occupancy.
Work on GTCGTGCA yielded a binding signal of 0.0855 normalized occupancy.
Work on CAGGCCTG yielded a binding signal of 0.0765 normalized occupancy.
CACGCACC gave a binding signal of 0.0913 normalized occupancy.
ACCGTGCC was tested, and the binding signal was 0.0756 normalized occupancy.
In the case of ACAATGTC, the binding signal is reported as 0.079 normalized occupancy.

From PMC4242493, “Sequence specificity incompletely defines the genome-wide occupancy of Myc”
